CHT block: human CHT choline transport inhibition; Q9GZV3; 310,000 tested, 0.86% active; B-score at 10 µM; CHT-expressing cells, membrane potential dye, choline response; active compounds read low;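 active means B-score over 3 SD under the library average, and starting fluorescence ratio not unusually high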;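 further: choline stimulus applied at its EC90 after an EC20 pre-addition; B-score computed on integrated fluorescence ratio after choline addition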
ANO1 block: inhibitors of mouse TMEM16A calcium-activated chloride channel. normalized B-score (activity score, 25-100; higher = stronger inhibition) at 10 µM. AID 588511. 310,000 tested, 1.2% active. HEK293 TMEM16A/YFP iodide influx fluorescence, ionomycin;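 active means ratio plate-corrected score three or more library SD toward inhibition, starting fluorescence score within five deviations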;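 further: score derived from kinetic fluorescence span divided by baseline fluorescence per well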
Target sequence (Q8BHY3 whole entry, looked up): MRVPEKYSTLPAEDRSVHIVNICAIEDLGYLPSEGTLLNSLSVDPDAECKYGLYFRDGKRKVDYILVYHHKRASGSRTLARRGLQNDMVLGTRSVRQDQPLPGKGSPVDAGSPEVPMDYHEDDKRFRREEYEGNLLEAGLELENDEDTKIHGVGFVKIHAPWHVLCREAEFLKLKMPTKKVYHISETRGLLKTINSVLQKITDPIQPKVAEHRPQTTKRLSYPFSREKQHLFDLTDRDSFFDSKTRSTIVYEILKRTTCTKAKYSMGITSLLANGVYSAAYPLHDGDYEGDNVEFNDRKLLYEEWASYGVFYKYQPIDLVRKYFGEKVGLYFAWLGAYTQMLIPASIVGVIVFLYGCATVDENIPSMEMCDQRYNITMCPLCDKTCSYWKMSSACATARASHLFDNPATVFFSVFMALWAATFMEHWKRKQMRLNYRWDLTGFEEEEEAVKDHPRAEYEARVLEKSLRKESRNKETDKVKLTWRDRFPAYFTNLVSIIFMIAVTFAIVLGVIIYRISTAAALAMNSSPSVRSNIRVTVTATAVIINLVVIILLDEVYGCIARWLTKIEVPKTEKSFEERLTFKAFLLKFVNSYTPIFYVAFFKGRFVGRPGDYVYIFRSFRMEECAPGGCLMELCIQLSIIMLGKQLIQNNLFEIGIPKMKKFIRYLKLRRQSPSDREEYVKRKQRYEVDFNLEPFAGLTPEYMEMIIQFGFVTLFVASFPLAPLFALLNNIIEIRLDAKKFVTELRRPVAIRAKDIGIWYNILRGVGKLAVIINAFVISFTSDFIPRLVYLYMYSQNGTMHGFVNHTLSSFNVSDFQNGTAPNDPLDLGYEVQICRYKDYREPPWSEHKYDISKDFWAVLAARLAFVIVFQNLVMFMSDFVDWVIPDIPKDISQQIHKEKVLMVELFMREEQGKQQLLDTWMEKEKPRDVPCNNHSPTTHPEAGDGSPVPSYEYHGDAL
ANO1 activ: mouse TMEM16A channel activation, primary screen; HEK293 TMEM16A/YFP-H148Q/I152L, iodide quench fluorescence; active compounds read low; AID 623877; B-score at 10 µM; 340,000 tested, 0.3% active;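 active means fluorescence-ratio B-score plate-corrected deviation score at least 3 library SD below zero, with starting fluorescence score within 5 deviations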;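 further: channel opened by trigger with iodide after compound preincubation; score built on the fluorescence ratio of max minus min over baseline; more negative score means more quench and so TMEM16A activation or potentiation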
PHOSPHO1 block: inhibitors of human PHOSPHO1 phosphatase. recombinant PHOSPHO1, absorbance phosphatase assay. inhibition, % at 13.3 µM. 290,000 tested, 1.1% active; in the data active means inhibition above about 60%
HDAC3 inhib: blocks human histone deacetylase 3. recombinant HDAC3, fluorogenic peptide/trypsin coupled, fluorescence. inhibition, % at 8.3 µM. 320,000 tested, 0.15% active. AID 2718; in the data active means inhibition above about 26%, passing the limit was not always enough; inconclusive means no clear call, values can overlap the other calls
CHT allo act: allosterically activates the human high affinity choline transporter. CHT-expressing cells, membrane potential dye, choline EC20; active compounds read high; LV-AA mutant CHT in HEK293 cells. B-score at 10 µM. Q9GZV3. 310,000 tested, 0.49% active;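 active means initial fluorescence not abnormally high and integrated response B-score, plate-corrected, over 3 SD above library mean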
CHT activ conf: confirmation of human choline transporter (CHT) activators; shares compounds with CHT allo act; CHT-expressing cells, membrane potential dye fluorescence (FDSS); % of choline EC20–EC90 response window; HEK293 expressing CHT LV-AA mutant; choline added at its EC20; activation, % at 10 µM; 2,500 tested, 91% active;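 active means primary screen active, with duplicate mean activation above negative control mean plus 3 SD, cut at about 11% in these data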
HEK293 MP dye: activity in parental HEK293 cells lacking CHT; ratio readout change at 10 µM, hits read low; AID 623908; 2,500 tested, 62% active; shares compounds with CHT allo act; membrane potential dye fluorescence (FDSS); measured after EC20 choline addition;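 active means duplicate-averaged ratio beyond 3 SD from buffer wells, up or down, though filed actives are nearly all decreases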
Each line names hits and unclear results; the compound was inactive in the other large screens (follow-up assays come after a bar, where shown). Only some compounds are listed: those with a hit (about 3.2% of all), similar ones and a draw of the others.

O=C(CCCN1CCC(O)(c2ccc(Br)cc2)CC1)c1ccc(F)cc1	none (no result: PHOSPHO1 block) | CHT activ conf 60 | HEK293 MP dye inactive
CCCCOC(=O)N1CCOCCOCCOCC1	none | CHT activ conf 17 | HEK293 MP dye inactive
CC1(C)CC2CC(C)(CN2S(=O)(=O)c2ccc(C(=O)Nc3cccc(S(=O)(=O)N4CCOCC4)c3)cc2)C1 (centres undefined)	none
Cc1ccc(NC(=O)CC(C)S(=O)(=O)c2ccc3c(c2)NC(=O)CO3)c(Cl)c1 (centres undefined)	none
O=C(NCCO)c1ccc2c3n(nc2c1)-c1ccc(Cl)cc1CO3	CHT allo act 8.6 | CHT activ conf 20 | HEK293 MP dye -23
CC(Sc1ccc(Cl)cc1)C(=O)Nc1ccccc1-c1ccccc1 (centres undefined)	CHT allo act 7 | CHT activ conf 35 | HEK293 MP dye inactive
CC1(C)Cc2c(sc3c2C2=NCCN2C=N3)CS1	CHT allo act 9.5 | CHT activ conf 34 | HEK293 MP dye -62
Cc1[nH]c2ccc3ncccc3c2c1C	CHT allo act 6.8 | CHT activ conf 30 | HEK293 MP dye -65
COc1ccc([C@@H](C)NC(=O)CCc2nnc(-c3cc(C)on3)o2)cc1	none
CCOC(=O)C1(CCOc2ccccc2)CCN(Cc2cc(OC)ccc2OC)CC1	none | CHT activ conf 30 | HEK293 MP dye inactive
COc1ccc(N2CC(C)Cn3c2nc2c3c(=O)n(Cc3ccc(F)cc3)c(=O)n2C)c(OC)c1 (centres undefined)	none | CHT activ conf 18 | HEK293 MP dye inactive
CC(Sc1nc(N)cc(=O)[nH]1)C(=O)Nc1sc2c(c1C#N)CCCC2 (centres undefined)	none
O=C(O)c1cccc(Oc2cccc(Cl)n2)c1	none
CCC(C)Nc1nc(CN2CCOCC2)nc2sc3c(c12)CCC3 (centres undefined)	CHT allo act 8.4 | CHT activ conf 14 | HEK293 MP dye inactive
CN(CC(=O)Nc1ccc(F)c(F)c1F)C(=O)c1cc(-c2ccncc2)nc2ccccc12	none (no result: PHOSPHO1 block) | CHT activ conf 40 | HEK293 MP dye inactive
COc1ccc(/C=C/C(=O)N2CCN(c3ccccn3)CC2)cc1	none
C=CC[n+]1c(-c2ccc(OC)c(OC)c2)csc1NNC(=O)Nc1ccccc1	ANO1 block 100 | CHT activ conf inactive | HEK293 MP dye inactive
COc1ccccc1NS(=O)(=O)c1ccc(NC(=O)c2nc3ncccn3n2)cc1	none (no result: CHT block, ANO1 block, HDAC3 inhib, CHT allo act)
CN1CCN(Cc2cc(=O)oc3cc4c(cc23)CCC4)CC1	none | CHT activ conf 22 | HEK293 MP dye -49
Cc1csc(=O)n1CC(=O)OCC(=O)Nc1ccc(C(N)=O)cc1	none (no result: CHT block, ANO1 block, PHOSPHO1 block, CHT allo act)
CC(=O)c1c(N2CCN(c3ccc(F)cc3)CC2)nc(=S)n(Cc2ccccc2)c1C	none
O=C(NC1CC2CCC(C1)N2Cc1ccco1)c1ccccc1 (centres undefined)	CHT allo act 7.7 | CHT activ conf inactive | HEK293 MP dye inactive
Cc1nn2c(NCCCN(C)C)c3c(nc2c1-c1ccccc1)CCC3	CHT allo act 8.2 | CHT activ conf 45 | HEK293 MP dye -57
CC(=O)c1c(C)[nH]c(C(=O)CSc2nnc(-c3ccccc3)n2Cc2ccc3c(c2)OCO3)c1C	none
COc1ccc(N2CCN(C(c3cc(OC)ccc3OC)c3nnnn3Cc3ccco3)CC2)cc1 (centres undefined)	CHT allo act 7.4 | CHT activ conf 21 | HEK293 MP dye inactive
Cc1ccn2c(NC(=O)c3ccco3)c(-c3ccccc3)nc2c1	none
COc1ccc(S(=O)(=O)n2nc(C)c(S(=O)(=O)N3CCOCC3)c2C)cc1OC	none (no result: ANO1 activ)
COc1ccc(C(=O)NNC(=O)C(=O)N2CCCCC2)cc1OC	none
CCOC(=O)C1(CCOc2ccccc2)CCN(Cc2cccc(OC)c2)CC1	none (no result: PHOSPHO1 block)
N#CC1(NC(=O)COC(=O)c2ncc(Cl)c(Cl)c2Cl)CCCCC1	none (no result: PHOSPHO1 block)
Cc1ccc2c(c1C)NC(=O)C21N2CCCC2C(C(=O)c2ccc3ccccc3c2)C12C(=O)Nc1ccccc12 (centres undefined)	none (no result: CHT block, ANO1 block, HDAC3 inhib, CHT allo act)
O=C(c1ccc2c(c1)OCCCO2)N1CCCCC1	none
COc1ccc(/C(C)=N/OCC(=O)Nc2nc3ccccc3s2)cc1	none
